Compound activity as filed in PubChem.
A selection: hits, their analogues and other compounds. The true share with any hit is near 17%.
DT40 TDP1 CPT = qHTS for Inhibitors of human tyrosyl-DNA phosphodiesterase 1 (TDP1): qHTS in cells in presence of CPT | chicken DT40 Tdp1-/-;hTDP1 cells + 20 nM CPT, ATP luminescence, 48 h | Potency, µM (series often up to 46.2 µM), for inactives: top-dose activity change, negative = growth inhibition, actives largely listed as inhibitors | hit rate 12% among 420,000 | AID 686979, 2013; note: % is set by controls: 0 for no effect and ±100 for the full control effect; nearly all actives have a fitted effect of over 55% in size
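Chicken DT40 Tdp1-/- cells complemented with human TDP1, 400 cells/well, exposed to compounds plus 20 nM camptothecin for at least 48 h at 37 C; viability read as ATP content by CellTiter-Glo luminescence.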
S2 tox = Viability Counterscreen for Primary qHTS for Inhibitors of ATXN expression; S2 cells (HEK-293 line with an ATXN2-luciferase reporter) viability, CellTiter-Fluor protease fluorescence, 24 h; Potency, µM (top dose mostly 56.7 µM), actives largely listed as cytotoxic; hit rate 0.49% among 400,000; AID 651635, 2014; note: nearly all actives have a fitted effect of over 40% in size
TGFb SMAD3 inh = qHTS for Inhibitors of TGF-b; HepG2 CAGA-GFP TGF-b/SMAD3 reporter, GFP fluorescence, 18 h; TGF-beta stimulated, 500 pg/mL final; Potency, µM (highest dose often 46.1 µM), without a hit: at the top dose activity, negative = inhibition, hits mostly inhibitors; hit rate 1.2% among 410,000; AID 588855, 2011; note: % is set by controls: 0 for no effect and ±100 for the full control effect; nearly all actives have a fitted effect of over 65% in size
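Inhibition was scored as loss of TGF-beta-induced (500 pg/mL final, 18 hours, 37 degrees C) GFP in HEPG2 cells carrying a CAGA-GFP reporter, in DMEM with 1% FBS. Well GFP was summed per cell; Activity was normalised to unstimulated and stimulated DMSO wells, then concentration-response fitting.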
HepG2 tox-1 = qHTS for Inhibitors of TGF-b: Cytotox Counterscreen. HepG2 CAGA-GFP viability, ATP luminescence, 18 h. Potency, µM (highest dose often 46.1 µM), without a hit: at the highest dose activity change, negative = cytotoxicity, actives largely listed as cytotoxic. hit rate 0.76% among 410,000. AID 588856, 2011
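CellTiter-Glo luminescence gave cytotoxicity after 18 hours at 37 degrees C. The cells were HepG2 CAGA-GFP in 1% FBS DMEM, stimulated with 500 pg/mL TGF-beta after compound addition. %Activity was normalised to no-cell wells (complete cell-killing) and DMSO (no toxicity), and curves were fitted and classified.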
ATXN2 expr inh = Primary qHTS for Inhibitors of ATXN expression | HEK-293 ATXN2-luciferase reporter, luminescence, 24 h | Potency, µM (highest dose often 57 µM), for the others: at the highest dose activity change, negative = inhibition, usual class: inhibitors | hit rate 0.72% among 360,000 | AID 1745845, 2022; note: % is set by controls: 0 for no effect and ±100 for the full control effect; nearly all actives have a fitted effect of over 55% in size
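qHTS (up to 57 uM final) was run with 24 h compound exposure of reporter cells at 37 °C. Each well was multiplexed: SteadyGlo luminescence measured ATXN2-luciferase expression after a fluorogenic Gly-Phe-AFC viability readout (25 uM final).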
TDP1 cell noCPT = qHTS for Inhibitors of human tyrosyl-DNA phosphodiesterase 1 (TDP1): qHTS in cells in absence of CPT. DT40 Tdp1-/- hTDP1 cells, no CPT, ATP luminescence, 48 h. Potency, µM (top dose mostly 46.2 µM), inactives show at the highest dose activity change, negative = growth inhibition, actives largely listed as inhibitors. hit rate 15% among 420,000; note: % is set by controls: 0 for no effect and ±100 for the full control effect; nearly all actives have a fitted effect of over 55% in size
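Camptothecin absent (DMSO only). Human TDP1-complemented DT40 knockout cells, 400 cells/well, 37 °C for minimum 48 hr; ATP measured via CellTiter-Glo, 30 min dark incubation, luminescence.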
TGFb CAGA inh = qHTS for Inhibitors of TGF-b: Confirmation of Cherry Picks. shares compounds with TGFb SMAD3 inh. HepG2 CAGA-GFP TGF-b reporter, GFP fluorescence, 18 h; cells stimulated with TGF-beta, 500 pg/mL. Potency, µM (top dose mostly 46.1 µM), for the others: at the top dose activity, negative = inhibition, usual class: inhibitors. hit rate 63% among 1,600. AID 720534, 2013; note: % is set by controls: 0 for no effect and ±100 for the full control effect; nearly all actives have a fitted effect of over 65% in size
HepG2 tox-2 = qHTS for Inhibitors of TGF-b: Cytotox Counterscreen for Cherry Picks; shares compounds with TGFb SMAD3 inh; HepG2 CAGA-GFP viability, ATP luminescence, 18 h; cells stimulated with TGF-beta, 500 pg/mL; Potency, µM (doses to about 46.1 µM), inactives show at the highest dose activity, negative = cytotoxicity, most hits filed as inhibitors; hit rate 27% among 1,600; note: % is set by controls: 0 for no effect and ±100 for the full control effect; nearly all actives have a fitted effect of over 70% in size
CCL64 TGFb inh = qHTS for Inhibitors of TGF-b: CCL64 Cells Orthogonal Assay for Cherry Picks. shares compounds with TGFb SMAD3 inh. CCL64 CAGA-GFP reporter, TGF-b stimulated, GFP fluorescence, 18 h. Potency, µM (highest dose often 46.1 µM), inactives show at the highest dose activity, negative = inhibition, hits mostly inhibitors. hit rate 41% among 1,600. AID 720536, 2013; note: nearly all actives have a fitted effect of over 65% in size
COP TGFb inh = qHTS for Inhibitors of TGF-b: Hit Validation in HepG2 Cells using COP promoter | Potency, µM (series often up to 46.1 µM), without a hit: at the highest dose activity, negative = inhibition, usual class: inhibitors | hit rate 3% among 1,600 | HepG2 COP-GFP TGF-b reporter, GFP fluorescence, 18 h; cells stimulated by added recombinant TGF-beta | shares compounds with TGFb SMAD3 inh; note: nearly all actives have a fitted effect of over 70% in size
* hit, by the source's call; i = inactive; ? = inconclusive; . = not tested or not shown. Calls come from the whole dose curve; as a rule, active = well fitted curve in the direction sought with a large enough effect; inconclusive = small, poorly fitted or top-dose-only effect, or another doubt; inactive = no such curve, though single readings can be large; an effect the other way counts as inactive or inconclusive. Potency is the fitted concentration of half-maximal effect.

SMILES | DT40 TDP1 CPT | S2 tox | TGFb SMAD3 inh | HepG2 tox-1 | ATXN2 expr inh | TDP1 cell noCPT | TGFb CAGA inh | HepG2 tox-2 | CCL64 TGFb inh | COP TGFb inh
CC(C)CC(=O)/C(=C/c1ccc(N(C)C)cc1)n1cncn1 | -7% | i | 24% | 4% | -8% | 1% | . | . | . | .
O=C(Nc1ccc(Cl)cc1)c1cc2c(cc1O)[nH]c1ccccc12 | 3.3µM* | ? | 6.3µM* | -45% | ? | 4.1µM* | 7.3µM* | 5.2µM* | 3.3µM* | 70%
CC(C)CNc1nc2c(c(=O)n(C)c(=O)n2C)n1Cc1cccc(Br)c1 | 21µM* | i | 3% | 0% | 1% | 23µM* | . | . | . | .
CCOC(=O)N/N=C/c1cn(Cc2ccc(Cl)cc2)c2ccccc12 | ? | i | 13µM* | -42% | 4% | -25% | 4.1µM* | 2.6µM* | 5% | 42%
COc1ccccc1C(=O)OCc1cc(=O)n2c(C)csc2n1 | 4% | i | -2% | 1% | 0% | -29% | . | . | . | .
COc1ccc(C2OCC(C)([N+](=O)[O-])CO2)cc1 (centres undefined) | 13% | i | 1% | -10% | 24% | 7% | . | . | . | .
CCOC(=O)c1c(C)oc2c1c(C=NCc1ccccn1)c(O)c1ccccc12 | 0.92µM* | ? | ? | -6% | ? | 1.2µM* | ? | ? | 18µM* | 29%
Cc1ccnc(Nc2nc(-c3ccccc3)cs2)c1 | ? | i | 10µM* | -71% | . | ? | -26% | -4% | 0% | 6%
Cc1ccc2sc(N(CCCN(C)C)C(=O)CCS(=O)(=O)c3ccccc3)nc2c1C | 2.3µM* | . | 5.6µM* | 6.3µM* | ? | 2.6µM* | ? | ? | 3.3µM* | ?
Nc1ncc(Br)cc1S(=O)(=O)Nc1cc(C(F)(F)F)cc(C(F)(F)F)c1 | ? | ? | 5.6µM* | -51% | 0% | 18µM* | 6.5µM* | 12µM* | ? | 35%
Cc1ccccc1CS(=O)(=O)c1ncc(Cl)c(C(=O)Nc2ccc(F)cc2)n1 | 3.3µM* | . | 10µM* | 22µM* | . | 2.1µM* | ? | ? | 3.7µM* | ?
OCC1OC(n2ccc3c(NO)ncnc32)C(O)C1O (centres undefined) | 0.15µM* | ? | 0.28µM* | 0.5µM* | ? | 0.15µM* | 1.2µM* | 0.58µM* | 1.3µM* | 40%
COc1ccc(-n2nc(C(=O)NCC(=O)NC(C)C)c3ccccc3c2=O)cc1 | 5% | i | 25% | 3% | -2% | -9% | . | . | . | .
COc1ccc2oc(=O)c(C(=O)N3CCN(c4cc(Cl)ccc4Cl)CC3)cc2c1 | . | ? | 27% | 6% | -11% | . | . | . | . | .
COc1cccc(-c2cnc3c(NC=O)cc(-c4ccc(OC)cc4OC)cn23)c1 | 0.015µM* | ? | 4.5µM* | -22% | 0% | 0.021µM* | 4.1µM* | -28% | 3.3µM* | 16%
Cc1cccc(CS(=O)(=O)c2ncc(Cl)c(C(=O)Nc3c(C)cccc3C)n2)c1 | 3.7µM* | ? | 6.3µM* | 10µM* | -18% | 4.1µM* | 4.6µM* | 9.2µM* | 4.6µM* | ?
COc1cccc(CNc2nc3cc(-c4ccc(C)cc4)sc3c(=O)n2C)c1OC | 16µM* | i | 10µM* | -1% | -2% | 18µM* | 2.6µM* | ? | 12µM* | 3%
CCC(=O)Oc1ccc2c(c1)CC[C@@H]1[C@@H]2CC[C@@]2(C)[C@H]1C[C@@H](OC(=O)CC)[C@@H]2OC(=O)CC | . | i | . | . | -11% | . | . | . | . | .
Cc1ccc(-c2csc(NC(=O)CCNC(=O)c3ccc(Cl)cc3)n2)cc1 | ? | ? | ? | -64% | ? | ? | -17% | 2% | ? | 5%
Cn1cc(S(=O)(=O)N2CCOCC2)cc1C(=O)Nc1cccc(Cl)c1 | 1% | i | -23% | -20% | -12% | -5% | . | . | . | .
COc1ccc(Oc2c(C=O)c3ccccc3n2C)cc1 | ? | i | -6% | -14% | 0% | ? | . | . | . | .
Nc1cccc2c1C(=O)N(C(=O)c1ccco1)C2=O | 46% | . | 3% | -14% | -19% | 3% | . | . | . | .
O=C(c1csnn1)N1CCC2(CCCN(Cc3cc(C(F)(F)F)cc(C(F)(F)F)c3)C2)CC1 | 5% | . | . | . | . | -4% | . | . | . | .
C=C(C(=O)c1ccccc1)C(CC(=O)c1ccccc1)c1ccccc1 (centres undefined) | 4.6µM* | ? | 13µM* | 4% | 25µM* | 4.6µM* | 9.2µM* | 10µM* | 9.2µM* | -17%
CCC1CN(C(=O)NCc2ccc(F)cc2)c2ccccc2O1 (centres undefined) | ? | . | 16% | 13% | 5% | ? | . | . | . | .
